Laboratory results reported in PubChem BioAssay (NCATS).
Inconclusive results are not listed. Where a call stands in place of a potency, no number is given. Activity calls are given as the source filed them. The call rests on the fitted dose curve; in most records, active means well fitted inhibition curve with a large enough effect; inconclusive means small, poorly fitted or top-dose-only effect; inactive means flat fitted curve, though single readings scatter.

Assays:
Test in all cases: qHTS profiling for inhibitors of Plasmodium falciparum proliferation (AID 504749); further: nearly all actives have a fitted effect of over 60% in size
Details in all cases: P. falciparum in erythrocytes, SYBR Green DNA, 72 h; series mostly up to 28.7 µM
[1] = tested on: Dd2
Summary of the method: (§1)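 P. falciparum-infected erythrocytes (0.3% parasitemia, 2.5% hematocrit final) were exposed to compounds for 72 h at 37 C in 5% CO2, then lysed with SYBR Green buffer overnight at room temperature; parasite DNA fluorescence was normalized to artemisinin and DMSO controls.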

[2] = tested on: ECU
Summary of the method: as §1

[3] = tested on: FAB9
Summary of the method: as §1

[4] = tested on: HB3
Summary of the method: as §1

[5] = tested on: ICS
Summary of the method: as §1

[6] = tested on: JCK
Summary of the method: as §1

[7] = tested on: N140
Summary of the method: as §1

[8] = tested on: P93_24
Summary of the method: as §1

[9] = tested on: P94_40
Summary of the method: as §1

[10] = tested on: PAD
Summary of the method: as §1

[11] = tested on: PC15
Summary of the method: as §1

[12] = tested on: PC49
Summary of the method: as §1

[13] = tested on: SC27B
Summary of the method: as §1

[14] = tested on: TAB109
Summary of the method: as §1

[15] = tested on: TAB113
Summary of the method: as §1

[16] = tested on: DIV17
Summary of the method: as §1

[17] = tested on: DIV30
Summary of the method: as §1

[18] = tested on: GB4
Summary of the method: as §1

[19] = tested on: PC26
Summary of the method: as §1

[20] = tested on: DIV14
Summary of the method: as §1
Potency means the concentration at half of the fitted maximal effect.

| Structure (SMILES) | Potency [1] | Potency [2] | Potency [3] | Potency [4] | Potency [5] | Potency [6] | Potency [7] | Potency [8] | Potency [9] | Potency [10] | Potency [11] | Potency [12] | Potency [13] | Potency [14] | Potency [15] | Potency [16] | Potency [17] | Potency [18] | Potency [19] | Potency [20] |
| --- | --- | --- | --- | --- | --- | --- | --- | --- | --- | --- | --- | --- | --- | --- | --- | --- | --- | --- | --- | --- |
| CCN(CC)CCNC(=O)c1cc(S(C)(=O)=O)ccc1OC | inactive | inactive | inactive | inactive | inactive | inactive | inactive | inactive | inactive | inactive | inactive | inactive | inactive | inactive | inactive | – | – | – | – | – |
| CC(=O)Nc1nnc(S(N)(=O)=O)s1 | inactive | inactive | inactive | inactive | inactive | inactive | inactive | inactive | inactive | inactive | inactive | inactive | inactive | inactive | inactive | inactive | inactive | inactive | inactive | – |
| OCCN1CCN(CC/C=C2/c3ccccc3Sc3ccc(C(F)(F)F)cc32)CC1 | 7.94 µM (active) | 12.6 µM (active) | – | 6.31 µM (active) | 6.31 µM (active) | – | 11.2 µM (active) | 10 µM (active) | 10 µM (active) | 10 µM (active) | 12.6 µM (active) | – | 10 µM (active) | 8.91 µM (active) | 11.2 µM (active) | 6.75 µM (active) | 8.49 µM (active) | 6.75 µM (active) | 6.75 µM (active) | – |
| NC(=Nc1ccccc1)Nc1ccccc1 | – | inactive | inactive | inactive | inactive | inactive | inactive | inactive | inactive | inactive | inactive | inactive | inactive | inactive | inactive | inactive | inactive | – | – | – |
| CC(C)[N+](C)(CCOC(=O)C1c2ccccc2Oc2ccccc21)C(C)C | – | – | – | – | – | inactive | – | – | – | – | inactive | inactive | – | – | – | – | inactive | – | inactive | – |
| CN(C)CC/C=C1\c2ccccc2COc2ccccc21 | 8.91 µM (active) | inactive | inactive | inactive | – | inactive | – | – | – | inactive | inactive | – | – | – | – | – | – | – | – | – |
| O=C1CC2(CCCC2)CC(=O)N1CCCCN1CCN(c2ncccn2)CC1 | inactive | – | inactive | inactive | inactive | inactive | inactive | inactive | inactive | inactive | inactive | inactive | inactive | inactive | inactive | – | inactive | – | – | – |
| Nc1c2c(nc3ccccc13)CCCC2O (stereo not given) | inactive | inactive | inactive | inactive | inactive | inactive | inactive | inactive | inactive | inactive | inactive | inactive | inactive | inactive | inactive | – | inactive | inactive | inactive | inactive |
| CCOC(=O)C1=C(C)NC(C)=C(C(=O)OC)C1c1cccc([N+](=O)[O-])c1 (stereo not given) | – | – | inactive | 11.2 µM (active) | – | – | 11.2 µM (active) | – | 11.2 µM (active) | – | – | – | 12.6 µM (active) | – | – | – | – | – | – | – |
| CC(C)(C)c1ccc(C(=O)CCCN2CCC(OC(c3ccccc3)c3ccccc3)CC2)cc1 | 10 µM (active) | – | – | – | 4.47 µM (active) | inactive | 10 µM (active) | – | 7.94 µM (active) | – | – | inactive | – | – | – | – | – | 10.7 µM (active) | – | – |
| CCCCNc1c(C(=O)OCC)c(C)nc2c1cnn2CC | inactive | inactive | inactive | inactive | – | inactive | inactive | inactive | – | inactive | inactive | inactive | inactive | inactive | inactive | – | inactive | inactive | inactive | inactive |
| Fc1ccc(C(c2ccc(F)cc2)N2CCN(C/C=C/c3ccccc3)CC2)cc1 | – | 11.2 µM (active) | – | 11.2 µM (active) | 8.91 µM (active) | – | 11.2 µM (active) | 8.91 µM (active) | – | – | – | – | – | – | – | – | – | – | – | – |
| c1cc(CN2CCCCC2)cc(OCCCNc2nc3ccccc3s2)c1 | 6.31 µM (active) | – | inactive | – | – | inactive | – | – | 10 µM (active) | – | – | – | – | 2.24 µM (active) | – | – | – | – | – | – |
| COC(=O)[C@@H](N)Cc1ccc(O)c(O)c1 | inactive | inactive | inactive | inactive | inactive | inactive | inactive | inactive | inactive | inactive | inactive | inactive | inactive | inactive | – | – | inactive | – | inactive | – |
| CCOC(=O)c1cnc2c(cnn2CC)c1NN=C(C)C | inactive | inactive | inactive | inactive | – | inactive | inactive | inactive | – | inactive | inactive | inactive | inactive | inactive | inactive | – | inactive | inactive | inactive | – |
| Cc1nc2ccccn2c(=O)c1CCN1CCC(C(=O)c2ccc(F)cc2)CC1 | – | inactive | inactive | inactive | 8.91 µM (active) | inactive | inactive | – | – | – | – | – | inactive | – | inactive | – | – | – | inactive | 6.75 µM (active) |
| COc1ccc(CCN(C)CCCC(C#N)(c2cc(OC)c(OC)c(OC)c2)C(C)C)cc1OC (stereo not given) | 5.62 µM (active) | – | inactive | – | 7.94 µM (active) | – | – | – | – | – | inactive | inactive | – | – | – | 13.5 µM (active) | – | – | – | – |
| O=C(O)CN(CCN(CC(=O)O)CC(=O)O)CCN(CC(=O)O)CC(=O)O | inactive | inactive | inactive | inactive | inactive | inactive | inactive | inactive | inactive | inactive | inactive | inactive | inactive | inactive | inactive | – | inactive | – | inactive | inactive |
| COCCCC/C(=N\OCCN)c1ccc(C(F)(F)F)cc1 | 7.94 µM (active) | – | inactive | inactive | – | inactive | – | 8.91 µM (active) | – | – | – | inactive | – | – | – | – | – | – | – | – |
| NC(N)=NC(=O)Cc1c(Cl)cccc1Cl | – | – | – | – | 7.94 µM (active) | – | – | – | – | – | – | – | – | – | inactive | inactive | – | 6.75 µM (active) | 7.57 µM (active) | inactive |
| C[n+]1cc2c3c(ccc2c2ccc4cc5c(cc4c21)OCO5)OCO3 | inactive | inactive | inactive | inactive | inactive | inactive | inactive | inactive | inactive | inactive | inactive | inactive | inactive | inactive | – | inactive | inactive | – | – | – |
